The values below come from PubChem BioAssay AID1255 (The Scripps Research Institute Molecular Screening Center, 2008).

The campaign covered roughly 1,200 compounds. About 330 (28%) were called active. Rule as the data show it: active = inhibition above about 17%; inactive = the rest. The list is a sample of the results.

For orientation: inhibition means the change of the read-out against control, counted positive when it falls.

For this assay, the target named is Neuropeptide Y receptor type 2 (Homo sapiens) (UniProt P49146). The assay is described as follows: blockade of human NPY-Y2 in cells – HEK293-CNG cells, membrane potential fluorescence, triplicate, counter-screen for NPY-Y1 antagonist project, confirmation (AID 1255).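 Also: 0% = DMSO with agonist challenge and 100% = reference antagonist.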 As to conditions: antagonism, at 3.6 µM, hits give high values, cells given NPY, then isoproterenol. Background: A counterscreen serves to expose hits that act by an unwanted route or on another target.
Sequence of Neuropeptide Y receptor type 2 (Homo sapiens) (P49146 whole entry, looked up): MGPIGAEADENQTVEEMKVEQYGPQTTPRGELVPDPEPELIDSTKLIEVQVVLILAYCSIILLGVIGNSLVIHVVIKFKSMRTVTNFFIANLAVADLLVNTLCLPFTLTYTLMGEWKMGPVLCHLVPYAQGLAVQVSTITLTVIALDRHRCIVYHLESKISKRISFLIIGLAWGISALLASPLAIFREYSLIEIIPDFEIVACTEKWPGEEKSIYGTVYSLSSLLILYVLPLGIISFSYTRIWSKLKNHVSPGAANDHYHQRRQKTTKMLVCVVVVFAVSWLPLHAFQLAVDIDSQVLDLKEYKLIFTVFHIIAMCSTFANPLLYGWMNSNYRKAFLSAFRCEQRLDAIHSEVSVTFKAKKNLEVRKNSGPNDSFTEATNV
Regarding `CCN1CCN(CCNC(=O)c2ccc(/C=C3/Sc4ccccc4N(Cc4cccc(C)c4)C3=O)cc2)CC1`, the inhibition is 27% (active). Consider `CCOC(=O)c1nn(-c2cccc(C)c2)cc1C(=O)c1ccccc1`, for which the inhibition was 6.78% (inactive). For `O=C(c1cc(-c2ccc(O)cc2)on1)N1CCCc2ccccc21`, the inhibition was 2.92% (inactive). `CC1CN(CCCOc2ccccc2-c2ccccc2)CC(C)O1` (stereo not drawn): the inhibition was 6.39% (inactive). On to `CCOC(=O)N1CCN(S(=O)(=O)c2ccc(C(=O)Nc3ccc(F)cc3F)cc2)CC1`, for which the inhibition was 10.3% (inactive).

As for `Cc1ccc(N2C(=O)C3N=NN(CC(=O)N4N=C(c5cccc6ccccc56)CC4c4ccccc4)C3C2=O)cc1` (stereo not drawn), the inhibition was 5.5% (inactive). Turning to `Oc1ccc(-c2[nH]ncc2-c2nc3ccccc3s2)c(O)c1`, the inhibition was 3.58% (inactive). Take `O=C1c2cccnc2C(Nc2ccc(S(=O)(=O)N3CCCCCC3)cc2)N1Cc1ccccc1` (stereo not drawn): the inhibition is 2.58% (inactive). With `Cc1ccc(SCCC(=O)OCC(=O)Nc2ncc(Cl)cc2Cl)cc1` the figure was 5.65% (inactive); with `Cc1ccc(Cn2c(NC(=O)c3ccco3)nc3ccccc32)cc1`, 24.2% (active); with `CCS(=O)(=O)n1nc(-c2ccccc2)nc1SCc1ccccc1`, 13.4% (inactive).

Turning to `O=C(CSc1nc2cc3c(cc2c(=O)n1CCC1=CCCCC1)OCO3)NCc1ccco1`, the inhibition is 2.11% (inactive). Regarding `c1ccc2c(NC3C4CC5CC(C4)CC3C5)nc(N3CCOCC3)nc2c1` (stereo not drawn), the inhibition was 30.1% (active).

For the compound `O=C(/C=C/c1ccco1)Nc1cccc(-c2nc3ccccc3[nH]2)c1`, the inhibition was 7.24% (inactive). With `OC(COCCC12CC3CC(CC(C3)C1)C2)CN1CCCCC1` (stereo not drawn) the figure was 12.7% (inactive); with `OCC1(CCc2ccccc2)CCN(Cc2ccc3nsnc3c2)CC1`, 9.39% (inactive). Regarding `Clc1ccccc1-c1cc(COc2ccc3ccccc3c2)no1`, the inhibition was 18.4% (active). For the compound `CC(=O)OC(C)C[N+](C)(C)C` (stereo not drawn), the inhibition was 12.9% (inactive). For `CCCSc1nc(NCc2ccco2)c2c3c(sc2n1)COC(C)(CC)C3` (stereo not drawn), the inhibition was 12.4% (inactive). Turning to `CCOC(=O)CSc1nc2c(sc(=S)n2CCc2ccccc2)c(=O)n1Cc1ccco1`, the inhibition was 14.4% (inactive). With `Cc1ccccc1Nc1scc(-c2ccc(Br)cc2)[n+]1-c1ccccc1C`, the inhibition is 12.3% (inactive). With `COc1ccc(CCN(C(=O)COc2ccccc2)c2nc(-c3ccccc3)cs2)cc1OC` the figure was 17.3% (active); with `Cc1ccc(-c2cc(C(=O)N3CCc4ccccc4C3)no2)cc1`, 12.8% (inactive). Regarding `O=C(CN1CCN(c2ncc(C(F)(F)F)cc2Cl)CC1)Nc1ccc2c(c1)OCO2`, the inhibition was 18.4% (active). With `CS(=O)(=O)N1CCCC(C(=O)N2CCOCC2)C1` (stereo not drawn) the figure was 0.64% (inactive). Turning to `COC(=O)c1ccc(COC(=O)c2c(C)nn(Cc3ccccc3Cl)c2Cl)o1`, the inhibition was 8.24% (inactive). Regarding `CC(Oc1ccc2ccccc2c1)C(=O)NNC(=S)NC(=O)c1ccco1` (stereo not drawn), the inhibition is 10.2% (inactive). On to `COc1ccccc1N1CCN(C(=O)CN(Cc2ccc(Cl)cc2)S(C)(=O)=O)CC1`, for which the inhibition was 3.69% (inactive). With `COc1ccc(-c2[nH]nc(-c3ccccc3)c2-c2nc3ccccc3[nH]2)cc1` the figure was 17% (inactive); with `O=C(CSc1nnnn1C1CCCC1)Nc1ccc2c(c1)OCCO2`, 7.69% (inactive). Take `Cc1ccc(C(=O)N/C(=C/c2ccc(-c3cccc([N+](=O)[O-])c3)o2)C(=O)NCCCN(C)C)cc1`: the inhibition is 13.8% (inactive). Consider `COc1cc2c(C(=O)N3CCN(C)CC3)c(CSc3ccccc3)n(C)c2cc1Br`, for which the inhibition was 19.6% (active). With `CCOC1CCCCC1NS(=O)(=O)c1ccc(Cl)cc1` (stereo not drawn) the figure was 1.15% (inactive). With `O=C(Cc1cccs1)N(CC1CCCO1)C1(C(=O)NC2CCCCC2)CCCCC1` (stereo not drawn), the inhibition was 11.1% (inactive). Turning to `NC(N)=N/N=C/c1ccc(OCc2ccc(Cl)cc2Cl)cc1`, the inhibition is 30.3% (active). With `CCCCc1c(O)nc2n(c1=O)CCS2` the figure was 2.74% (inactive).

`Cc1nc(-c2ccccc2)sc1C(=O)/C=C/c1ccccc1`: the inhibition is 16.5% (inactive). In the case of `CCCCCCC(=O)Nc1nc(C)c(-c2csc(Nc3cccc(OC)c3)n2)s1`, the inhibition is 2.61% (inactive).

`Cc1ccc2nc(-c3ccccn3)cc(C(=O)Nc3ccc4c(c3)OCO4)c2c1`: the inhibition is 25.5% (active). `Fc1ccc(-c2nnc(CSc3nnc(-c4ccc5c(c4)OCO5)o3)o2)cc1`: the inhibition was 9.04% (inactive).

Regarding `Cc1ccc(C(=O)C[n+]2cc(-c3ccccc3)n3c2CCCCC3)cc1`, the inhibition is 14.5% (inactive). With `CN(C)CCCCCN(C)Cc1cc2ccccc2o1`, the inhibition is 14.4% (inactive). Take `CC(C)Cn1cnc2c1c(=O)n(CC(O)c1ccccc1)c(=O)n2CC(C)C` (stereo not drawn): the inhibition is -0.53% (inactive).

Turning to `CCCOc1ccc2c3c(c(=O)oc2c1OCCC)CCC3`, the inhibition is 15.6% (inactive). With `O=C(NCCCN1CCOCC1)c1cnn2c(-c3ccccc3)cc(-c3ccccc3)nc12`, the inhibition is 18.8% (active). For the compound `Cc1cc(C)c2[nH]c(=O)c(CN(Cc3ccccc3)C(=S)NCCCN(C)C)cc2c1`, the inhibition was 26.7% (active). Turning to `C/C(=N\NC(=S)NCc1ccccc1)c1ccc(Cl)cc1`, the inhibition was 5.13% (inactive). Consider `COC(=O)c1ccc(C(NC(=O)OCc2ccccc2)/C(C)=C/[C@@H](C)C(=O)NCc2ccc(OC)c(OC)c2)cc1` (stereo partly drawn), for which the inhibition is 12.9% (inactive). With `COc1ccc(C2Nc3ccccc3C(=O)N2Cc2ccccc2)cc1Cn1nnc2ccccc21` (stereo not drawn) the figure was 8.37% (inactive); with `COc1ccc(C(c2nnnn2C2CCCCC2)N2CCN(c3ccccc3F)CC2)cc1` (stereo not drawn), 10.2% (inactive); with `Cc1ccc(/C=N/NC(=O)COc2ccccc2-c2ccccc2)cc1`, 28.1% (active). With `CC(Nc1nc(N2CCN(CCO)CC2)nc2ccccc12)c1ccccc1` (stereo not drawn), the inhibition is 10.1% (inactive). As to `Cc1cc(C(C)(C)C)oc1C(=O)N(CC(=O)NC1CCCC1)Cc1ccc(Cl)cc1`, the inhibition is 19.8% (active). With `O=S(=O)(O)c1nc2ccccc2n1Cc1ccc(Cl)cc1` the figure was 5.74% (inactive). With `O=C(NCCc1ccc2c(c1)OCCO2)c1cc2ccccc2o1` the figure was 14.6% (inactive). As to `CC(C)(C)NCc1cc(Br)ccc1OC1CCCC1`, the inhibition was 10.4% (inactive). In the case of `CCC(=O)c1c[nH]c(C(=O)NCC2CCCO2)c1` (stereo not drawn), the inhibition is 2.61% (inactive).

`CCCC(=O)Nc1nc2ccc(NC(=O)c3c(F)c(F)c(OC)c(F)c3F)cc2s1`: the inhibition was 11.5% (inactive). For the compound `COc1cccc(CNCCc2c[nH]c3ccccc23)c1OCc1ccccc1F`, the inhibition is 16.7% (inactive). Turning to `CCCCCCCCn1c2c(c(=N)c3c1CCC3)CCCC2`, the inhibition was 44.6% (active). For the compound `COc1ccccc1C1C2=C(COC2=O)Nc2cc3c(cc21)OCO3` (stereo not drawn), the inhibition was 10.6% (inactive). In the case of `CC(=O)N1CC(C)c2scc(C)[n+]2-c2ccccc21` (stereo not drawn), the inhibition is 3.05% (inactive).

With `COc1ccc(C(=O)CSc2nnc(COc3ccccc3)n2Cc2ccco2)cc1`, the inhibition is 6.65% (inactive). On to `CCCCn1nc(C(=O)N2CCc3ccccc32)c2ccccc2c1=O`, for which the inhibition was 3.7% (inactive). Turning to `CCc1ccc(CNC(=O)C2CCCN(c3nc4ccccc4o3)C2)cc1` (stereo not drawn), the inhibition is 11% (inactive). Turning to `CCCOC(=O)c1[nH]c2c(c1C)C(=O)CC(c1cccs1)C2` (stereo not drawn), the inhibition is 16.7% (inactive).

Regarding `COC(=O)C1=C(Nc2ccc(C)cc2)C=C(C)C(C(=O)OC)C1c1ccc(F)cc1` (stereo not drawn), the inhibition was 15.2% (inactive). Regarding `c1ccc(-c2ccccc2OCCN2CCCCC2)cc1`, the inhibition was 6.63% (inactive).
